From PubChem BioAssay (NCI) come the findings set out here.

Where “and” joins values, the source holds several entries; their conditions need not be identical. Equal values may be shown once. The panel holds about 83,000 compounds, 20% with a hit somewhere; the sample as a whole holds those more often.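 Single-dose data. Exposure time 48 hours. Values below 10 considered active.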 Calls of active or inactive are those of the source.

Test systems include SR leukemia; RPMI-8226 leukemia; OVCAR-8 ovarian; OVCAR-5 ovarian; OVCAR-4 ovarian; SK-OV-3 ovarian; IGROV1 ovarian; OVCAR-3 ovarian; HS 578T breast; NCI/ADR-RES ovarian; T-47D breast; BT-549 breast; MDA-MB-435 melanoma; SW-620 colon; MCF7 breast; HCT-116 colon; HCC-2998 colon; KM12 colon.
Holding throughout (assay): NCI-60 one-dose screen, 48 h (100 = growth as untreated, 0 = no growth, -100 = all killed)
What all share (conditions): 10 µM unless noted

Consider `Oc1ccccc1C=Nc1ccc(N2CCN(c3ccccc3)CC2)cc1`, for which the growth is 98% (inactive) in the assay with SR leukemia; 91% (inactive) in the assay with RPMI-8226 leukemia; 96.9% (inactive) with OVCAR-8 ovarian; 109% (inactive) with OVCAR-5 ovarian; 91% (inactive) in the assay with OVCAR-4 ovarian; 64.6% (inactive) with SK-OV-3 ovarian. Also, the growth with IGROV1 ovarian was 103% (inactive); with OVCAR-3 ovarian, 100% (inactive); with HS 578T breast, 105% (inactive); with NCI/ADR-RES ovarian, 92.6% (inactive); in the assay on T-47D breast, 81.7% (inactive); in the assay on BT-549 breast, 54.8% (inactive). For the same compound, the growth with MDA-MB-435 melanoma was 96.5% (inactive); with SW-620 colon it was 110% (inactive); in the assay with MCF7 breast, 84% (inactive); in the assay on HCT-116 colon it was 87.1% (inactive); in the assay with HCC-2998 colon it was 90.2% (inactive); in the assay with KM12 colon it was 103% (inactive).

Regarding `O=C(NCc1cccnc1)/C(=C\c1ccc(Br)cc1)S(=O)(=O)c1ccccc1`, the growth with SR leukemia was 55.9% (inactive); in the assay with RPMI-8226 leukemia, 26.7% (inactive); in the assay with OVCAR-8 ovarian, 3.01% (active); with OVCAR-5 ovarian it was -41.3% (active); with OVCAR-4 ovarian, 0.235% (active); in the assay on SK-OV-3 ovarian, 10.2% (inactive). Besides, the growth is -11.3% (active) in the assay with IGROV1 ovarian; -96.7% (active) with OVCAR-3 ovarian; 14.9% (inactive) with HS 578T breast; 2.59% (active) in the assay on NCI/ADR-RES ovarian; -64.6% (active) in the assay with T-47D breast; -21.2% (active) with BT-549 breast. For the same compound, the growth in the assay on MDA-MB-435 melanoma is -14.9% (active); in the assay with SW-620 colon, -74% (active); in the assay on MCF7 breast, -44.4% (active); in the assay on HCT-116 colon it was -76% (active); in the assay with HCC-2998 colon, -76.5% (active); in the assay with KM12 colon, -48.1% (active).

For `O=C1C=CC(=O)N1c1ccc2ccccc2c1`, the growth with SR leukemia was 40.7% (inactive) and 63.4% (inactive); in the assay on RPMI-8226 leukemia it was 105% (inactive) and 81.3% (inactive); in the assay with OVCAR-8 ovarian, 103% (inactive) and 101% (inactive); in the assay on OVCAR-5 ovarian, 96.6% (inactive) and 97.9% (inactive); with OVCAR-4 ovarian, 93.7% (inactive); with SK-OV-3 ovarian it was 107% (inactive) and 99.7% (inactive). Moreover, the growth in the assay with IGROV1 ovarian was 101% (inactive) and 105% (inactive); in the assay on OVCAR-3 ovarian, 69.7% (inactive) and 93.9% (inactive); with HS 578T breast, 93.6% (inactive) and 103% (inactive); with NCI/ADR-RES ovarian, 99.7% (inactive) and 104% (inactive); in the assay with T-47D breast it was 88.7% (inactive) and 88.6% (inactive); in the assay with BT-549 breast it was 114% (inactive) and 103% (inactive). Also, the growth is 120% (inactive) and 95.4% (inactive) in the assay on MDA-MB-435 melanoma; 19.4% (inactive) and -15.2% (active) with SW-620 colon; 95.4% (inactive) and 106% (inactive) in the assay with MCF7 breast; 44.9% (inactive) and 54.9% (inactive) in the assay on HCT-116 colon; 100% (inactive) and 106% (inactive) in the assay on HCC-2998 colon; 103% (inactive) and 104% (inactive) in the assay on KM12 colon.

For the compound `O=C(/C=C/c1ccc([N+](=O)[O-])cc1)c1ccccc1`, the growth was 7.6% (active) in the assay on SR leukemia; 41.6% (inactive) in the assay on RPMI-8226 leukemia; 98.3% (inactive) in the assay with OVCAR-8 ovarian; 106% (inactive) with OVCAR-5 ovarian; 98.1% (inactive) in the assay on OVCAR-4 ovarian; 92.5% (inactive) in the assay on SK-OV-3 ovarian. Also, the growth is 87.3% (inactive) in the assay on IGROV1 ovarian; 99.6% (inactive) in the assay on OVCAR-3 ovarian; 93.2% (inactive) in the assay on HS 578T breast; 103% (inactive) in the assay with NCI/ADR-RES ovarian; 60.2% (inactive) in the assay with T-47D breast; 93.6% (inactive) with BT-549 breast. Besides, the growth in the assay on MDA-MB-435 melanoma was 89.3% (inactive); in the assay on SW-620 colon, 72.1% (inactive); in the assay on MCF7 breast, 20.2% (inactive); with HCT-116 colon it was 17% (inactive); in the assay on HCC-2998 colon, 102% (inactive); in the assay on KM12 colon it was 57% (inactive).

Regarding `CN(C)CCN1C(=O)c2c(c3c4ccccc4n4c3c3c2c2ccccc2n3C2CC(O)C(O)C4(C)O2)C1=O` (stereo unspecified), the growth was 5.57% (active) with SR leukemia; 18.5% (inactive) in the assay with RPMI-8226 leukemia; 25.3% (inactive) in the assay on OVCAR-8 ovarian; 55.6% (inactive) with OVCAR-5 ovarian; 29.3% (inactive) in the assay on OVCAR-4 ovarian; 25.3% (inactive) in the assay with SK-OV-3 ovarian. For the same compound, the growth in the assay with IGROV1 ovarian was 16.5% (inactive); in the assay with OVCAR-3 ovarian it was 41.4% (inactive); in the assay with HS 578T breast, 41.7% (inactive); with NCI/ADR-RES ovarian it was 54.5% (inactive); with T-47D breast it was 30.1% (inactive); with BT-549 breast, 62.9% (inactive). The growth in the assay on MDA-MB-435 melanoma is 32.1% (inactive); with SW-620 colon, 18.5% (inactive); in the assay on MCF7 breast, 6.41% (active); with HCT-116 colon, 22.4% (inactive); with HCC-2998 colon, 26.4% (inactive); with KM12 colon, 34.2% (inactive).

In the case of `COc1ccc2c(c1)oc1c(C)c3c(c(C)c12)C(=O)N(Nc1ccccc1)C3=O`, the growth in the assay with SR leukemia was 104% (inactive); in the assay on RPMI-8226 leukemia it was 112% (inactive); in the assay with OVCAR-8 ovarian it was 104% (inactive); with OVCAR-5 ovarian, 92% (inactive); with OVCAR-4 ovarian, 100% (inactive); in the assay on SK-OV-3 ovarian, 92% (inactive). Also, the growth is 102% (inactive) in the assay on IGROV1 ovarian; 105% (inactive) in the assay with OVCAR-3 ovarian; 105% (inactive) in the assay with HS 578T breast; 112% (inactive) in the assay with NCI/ADR-RES ovarian; 88.1% (inactive) in the assay with T-47D breast; 91.6% (inactive) in the assay on BT-549 breast. Besides, the growth with MDA-MB-435 melanoma was 104% (inactive); in the assay with SW-620 colon it was 110% (inactive); with MCF7 breast, 94.7% (inactive); in the assay on HCT-116 colon it was 96% (inactive); in the assay with HCC-2998 colon it was 105% (inactive); with KM12 colon it was 97.4% (inactive).

With `CCN1C(=S)N(CC)C2C1NC(=S)N2/N=C/C=C/c1ccccc1` (stereo unspecified), the growth in the assay with SR leukemia is 20% (inactive); with RPMI-8226 leukemia, 41.4% (inactive); in the assay with OVCAR-8 ovarian, 41.6% (inactive); in the assay with OVCAR-5 ovarian, 54.5% (inactive); with OVCAR-4 ovarian, 61% (inactive); in the assay on SK-OV-3 ovarian, 35.5% (inactive). The growth in the assay with IGROV1 ovarian was 37.9% (inactive); in the assay on OVCAR-3 ovarian, 3.77% (active); in the assay with HS 578T breast, 12.1% (inactive); with NCI/ADR-RES ovarian, 15.4% (inactive); in the assay with T-47D breast it was 36.9% (inactive); in the assay on BT-549 breast, 47.5% (inactive). For the same compound, the growth with MDA-MB-435 melanoma was -39% (active); with SW-620 colon, 28% (inactive); with MCF7 breast, 17.8% (inactive); with HCT-116 colon it was 22.8% (inactive); with HCC-2998 colon, 56.7% (inactive); in the assay with KM12 colon it was 22% (inactive).
